ChEMBL document CHEMBL1201862, “PubChem BioAssay data set” (2004)
In all, about 400,000 compounds went through this assay and about 2,100 (0.53%) were called active. Not shown: some 14% with an inconclusive outcome. This is one part of a sample in which actives are shown more often than they occur. The rule behind the calls is not given here.

target: Ataxin-2 (Homo sapiens) (UniProt Q99700); assay: qHTS for Inhibitors of ATXN expression.; assay type: functional
Sequence (Q99700 whole entry): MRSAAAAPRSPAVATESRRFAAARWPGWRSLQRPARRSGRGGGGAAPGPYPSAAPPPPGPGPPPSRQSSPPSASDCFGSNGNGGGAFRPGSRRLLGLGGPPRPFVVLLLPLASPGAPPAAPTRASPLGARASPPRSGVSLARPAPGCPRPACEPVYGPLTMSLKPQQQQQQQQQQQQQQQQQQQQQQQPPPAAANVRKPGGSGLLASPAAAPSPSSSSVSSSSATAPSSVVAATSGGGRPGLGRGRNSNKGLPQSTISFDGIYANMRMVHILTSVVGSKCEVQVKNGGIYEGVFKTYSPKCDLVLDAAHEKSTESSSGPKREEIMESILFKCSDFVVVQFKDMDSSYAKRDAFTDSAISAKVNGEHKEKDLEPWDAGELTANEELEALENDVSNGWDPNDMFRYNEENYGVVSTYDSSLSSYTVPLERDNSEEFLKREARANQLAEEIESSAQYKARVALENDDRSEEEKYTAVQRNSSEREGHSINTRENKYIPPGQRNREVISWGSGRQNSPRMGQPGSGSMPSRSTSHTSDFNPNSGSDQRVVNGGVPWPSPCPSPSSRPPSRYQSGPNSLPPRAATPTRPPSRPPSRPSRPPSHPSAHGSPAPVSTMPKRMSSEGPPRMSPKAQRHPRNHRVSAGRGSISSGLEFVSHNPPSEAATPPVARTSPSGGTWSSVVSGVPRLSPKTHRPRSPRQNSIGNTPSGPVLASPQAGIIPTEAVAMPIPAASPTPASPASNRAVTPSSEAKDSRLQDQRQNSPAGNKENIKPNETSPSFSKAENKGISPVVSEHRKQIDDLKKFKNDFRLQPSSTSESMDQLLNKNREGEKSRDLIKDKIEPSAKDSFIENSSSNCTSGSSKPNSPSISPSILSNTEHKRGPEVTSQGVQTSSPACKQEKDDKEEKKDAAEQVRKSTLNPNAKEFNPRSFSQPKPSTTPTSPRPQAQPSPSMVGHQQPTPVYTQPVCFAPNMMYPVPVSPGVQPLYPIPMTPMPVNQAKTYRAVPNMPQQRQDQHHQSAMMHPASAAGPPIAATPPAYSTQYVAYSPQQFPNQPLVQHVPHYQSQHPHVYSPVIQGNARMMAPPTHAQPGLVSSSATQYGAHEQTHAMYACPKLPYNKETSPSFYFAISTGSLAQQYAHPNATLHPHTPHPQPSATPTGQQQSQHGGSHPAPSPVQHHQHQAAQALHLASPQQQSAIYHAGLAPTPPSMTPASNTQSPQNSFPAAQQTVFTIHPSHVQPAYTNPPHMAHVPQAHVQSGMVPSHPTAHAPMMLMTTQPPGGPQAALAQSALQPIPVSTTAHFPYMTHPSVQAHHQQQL

Row | SMILES | Potency
1 | Cc1nc(C/C(=N\N)c2ccc(O)cc2O)cs1 | inactive
2 | CC(=O)c1ccc2noc(-c3ccc(C)cc3)c2c1 | inactive
3 | O=C(Nc1ccc2nc3n(c(=O)c2c1)CCCCC3)c1c(F)ccc([N+](=O)[O-])c1F | 8.91 µM (active)
4 | CCCCCN1C(C(=O)c2ccccc2)=C(NC(=O)c2ccc(OC)c(OC)c2)c2ccccc2S1(=O)=O | inactive
5 | CNc1c2cccc(C)c2nc2c(C(=O)NCCN(C)C)cccc12 | 0.794 µM (active)
6 | N#Cc1c(N)n(-c2cccc(Cl)c2)c2nc3ccccc3nc12 | inactive
7 | O=C(CCC(=O)N1CCOc2ccc(Cl)cc21)NCCCN1CCC(Cc2ccccc2)CC1 | 26.7 µM (active)
8 | N#CCCn1nc(-c2ccc(Br)cc2)cc1Nc1ccccc1NC(=O)C(F)(F)F | inactive
9 | COc1cc(OC)cc(C(=O)NC(C(=O)NCCc2ccccn2)C(C)C)c1 (stereo not drawn) | inactive
10 | CCOC(=O)C1CCCN(C(=O)c2sc3nc4n(c(=O)c3c2C)CCC4)C1 (stereo not drawn) | inactive
11 | CC(C)(C)c1ccc(SC2=C[C@@]3(O)CC[C@@H](O)[C@@](Sc4ccc(C(C)(C)C)cc4)(C2=O)[C@H]3O)cc1 | 25.1 µM (active)
12 | Cc1csc(N2CCN(c3cc4c(cc3Cl)nc(-c3ccncc3)n4CCCN3CCCC3)CC2)n1 | 35.5 µM (active)
13 | CCOC(=O)c1c(NC(=O)c2ccc(S(=O)(=O)N3CCCC(C)C3)cc2)sc2c1CCN(C(C)C)C2 (stereo not drawn) | inactive
14 | NC(=O)c1nsc(C(=O)N(c2cccc(F)c2)C(C(=O)NCc2ccccc2)c2ccc(O)cc2)c1N (stereo not drawn) | inactive
15 | COc1ccc(C2=CC(c3ccc(N(C)C)cc3)n3nnnc3N2)cc1 (stereo not drawn) | inactive
16 | CC(=O)Nc1ccc(S(=O)(=O)[N-]c2nc3ccccc3nc2-[n+]2ccc(NC(=O)c3ccccc3)cc2)cc1 | inactive
17 | CC(C)C(=O)NNC(=O)CSc1nnc(-c2ccccc2)c(-c2ccccc2)n1 | inactive
18 | O=C(/C=C/c1cccnc1)c1cccc(O)c1 | 26.7 µM (active)
19 | OC(CN1CCOCC1)(c1ccccc1)c1ccccn1 (stereo not drawn) | inactive
20 | N=c1c(C(=O)NCC2CCCO2)cc2c(=O)n3ccccc3nc2n1C1CCCC1 (stereo not drawn) | inactive
21 | CCCNC(=O)c1ccc2c(O)c(O)c(-c3ccsc3)nc2c1 | inactive
22 | Cc1snc(SCC(=O)c2ccc(F)cc2)c1C#N | inactive
23 | COc1ccc(C(=O)c2[nH]c(N)c(C(=O)NCCc3c[nH]c4ccccc34)c2-c2ccccc2Br)cc1 | 31.6 µM (active)
24 | Cc1ccc(S(=O)(=O)N2CCN(C(=O)c3cc(C4CC4)nc4c3cnn4C(C)C)CC2)cc1 | inactive
25 | CN(C)CCCN1c2ccc3ccccc3c2Sc2cccc(Cl)c21 | 37.7 µM (active)
26 | CC1CCCCC12NC(=O)N(CC(=O)N(C)Cc1nc(O)c3ccccc3n1)C2=O (stereo not drawn) | inactive

Row | SMILES | Potency
27 | N#Cc1nc(/C=C/c2ccc(F)cc2)oc1N1CCCCCC1 | inactive
28 | N#CC1=C(N)Oc2cc(O)c(Cl)cc2C1c1ccccc1F (stereo not drawn) | inactive
29 | Clc1cccc2c1CCN(Cc1nc(-c3cnccn3)no1)C2 | inactive
30 | O=C(O)c1ccc(N2C(=O)CC(SC(=NCc3ccc4c(c3)OCO4)Nc3ccc(F)cc3)C2=O)cc1 (stereo not drawn) | inactive
31 | CCCCN1C(C(=O)Nc2ncccn2)=C(O)c2ccccc2S1(=O)=O | inactive
32 | CCOC(=O)c1cc2c(OC)c(OC)ccc2c2ncc(C#N)c(O)c12 | inactive
33 | c1ccc(C2=NN(c3ccccc3)CC2)cc1 | inactive
34 | CCCc1c(-c2ccc(O)cc2)nn(-c2ccc(O)cc2)c1-c1ccc(O)cc1 | 25.1 µM (active)
35 | COc1ccc(-c2noc(CSc3nnc(Cc4ccccc4)n3-c3cccc(C)c3)n2)cc1 | 39.8 µM (active)
36 | O=C1N/C(=C/c2cccn2-c2ccccc2)C(=O)N1Cc1ccc(F)cc1 | inactive
37 | Cc1ccc(-c2nc(Nc3ccc(N4CCOCC4)cc3)c3ccccc3n2)cc1 | inactive
38 | COC(=O)Cc1c(C(=O)OC)nnn1-c1cccc(C(F)(F)F)c1 | inactive
39 | CCNc1nc(NCC)n2c(SC(C(=O)Nc3cc(Cl)cc(Cl)c3)c3ccccc3)nnc2n1 (stereo not drawn) | 39.8 µM (active)
40 | CC(C)c1ccccc1NC(=O)Nc1nc(C(N)Cc2ccc(C(F)(F)F)cc2)cs1 (stereo not drawn) | 35.5 µM (active)
41 | COC(=O)C1=CN(Cc2cccs2)C=C(C(=O)OC)C1c1ccc(OC)cc1OC | inactive
42 | Cc1ccn2c(Nc3ccccc3C)c(-c3ccccn3)nc2c1 | 15.8 µM (active)
43 | CCOc1ccc(C(CC(=O)O)NC(=O)C(c2ccccc2)c2ccccc2)cc1OC (stereo not drawn) | inactive
44 | CCS(=O)(=O)N1Cc2ccccc2CC1C(=O)N(C)CC(=O)Nc1ccc(OC)cc1 (stereo not drawn) | inactive
45 | C=CCNC(=O)/C(C#N)=C/c1c(N2CCN(c3ccccc3)CC2)nc2c(C)cccn2c1=O | inactive
46 | CCOC(=O)c1[nH]c2ccc(Cl)cc2c1NC(=O)/C=C/c1ccc2c(c1)OCO2 | 44.7 µM (active)
47 | COc1ccc(C(=O)c2sc(Nc3ccccc3)nc2C)cc1 | inactive
48 | CCCNC(=O)C[S+]([O-])Cc1nc(-c2ccccc2C)oc1C (stereo not drawn) | inactive
49 | COc1ccc(CNCCC2(C(C)C)CCOC(C)(C)C2)cc1 (stereo not drawn) | inactive
50 | COc1ccc(-n2c(NC(=O)c3ccco3)c(C#N)c3nc4ccccc4nc32)cc1 | inactive
51 | Cc1cccc2nc(-c3ccccn3)c(Nc3ccc(F)cc3)n12 | 20 µM (active)
52 | COCc1cc(C)nc2sc(C(=O)Nc3ccc(OC(F)(F)F)cc3)c(N)c12 | inactive

Row | SMILES | Potency
53 | O=C(NCc1ccccc1Cl)C1CCCO1 (stereo not drawn) | inactive
54 | CC(C)C[C@H](N)c1nnc(S(=O)(=O)Cc2ccc(F)cc2)o1 | 31.6 µM (active)
55 | CCOc1ccc2nc(NCCCNS(=O)(=O)c3ccc(C)cc3)c(C#N)cc2c1 | inactive
56 | C/C(=N\NC(=O)c1ccc(C(=O)N/N=C(\C)c2ccco2)o1)c1ccco1 | inactive
57 | CN1CCN(/C=N/c2nc3ccccc3nc2N2CCCC2)CC1 | inactive
58 | COc1ccc(Cn2c(SCC#N)nc3ccc(N4CCOCC4)cc3c2=O)cc1 | inactive
59 | O=C/C(=C\Nc1ccc(S(=O)(=O)CCO)cc1)c1nc2cc(Cl)ccc2o1 | inactive
60 | Brc1ccc(-c2nnc3sc(CNCc4ccc5c(c4)OCO5)cn23)cc1 | inactive
61 | O=C(Cn1c(=O)c(=O)n(Cc2ccccc2)c2ccc(Cl)cc21)NCC1CCCO1 (stereo not drawn) | inactive
62 | CC(C)c1ccc(/C=C(\NC(=O)c2ccccc2)C(=O)NCCCn2ccnc2)cc1 | inactive
63 | Cc1cc(N/N=C/c2ccc([N+](=O)[O-])o2)nc2ccccc12 | inactive
64 | Nc1nnc(SCC(=O)NNC(=O)c2ccc([N+](=O)[O-])cc2)s1 | inactive
65 | CCOc1ccc2nc(O)c(CN(Cc3cccs3)Cc3nnnn3C(C)(C)CC)cc2c1 | 35.5 µM (active)
66 | Cc1ccccc1CN1CCN(C(=O)c2ccc(S(=O)(=O)NCc3ccco3)cc2)CC1 | inactive
67 | COc1ccc(/C=N/NC(=O)CCn2nnc3ccccc32)cc1 | inactive
68 | C=CCC(Nc1ccccc1)C12C=CC(O1)C(C(=O)OC)=C2C(=O)OC (stereo not drawn) | 39.8 µM (active)
69 | O=C(CSc1ccc2ccccc2c1)NCCc1ccc(O)c(O)c1 | inactive
70 | Cc1cc2nc3c(O)nc(S)nc3nc2cc1NC(=O)C(F)(F)F | inactive
71 | Cc1nn(Cc2ccccc2)c(C)c1C(=O)N1CCN(S(=O)(=O)/C=C/c2ccccc2)CC1 | inactive
72 | CCOC(=O)C1=C(NC(=O)c2cc(S(=O)(=O)N3CCOCC3)ccc2C)Nc2ccccc2N=C1CC | inactive
73 | CCOc1ccc2nc(NCCCNC(=O)c3cc(OC)c(OC)c(OC)c3)c(C#N)cc2c1 | inactive
74 | Cc1c(Cc2ccccc2)sc(/N=C/c2ccc3ccccc3c2)c1C(N)=O | inactive
75 | CCN(CC)c1nc(-c2ccccc2)ncc1S(=O)(=O)c1ccc(C)cc1 | inactive
76 | CCOC(=O)C1C(=O)C=C(c2ccc(NS(C)(=O)=O)cc2)CC1c1ccco1 (stereo not drawn) | inactive
77 | CCc1cccc(CC)c1NC(=O)/C(C#N)=C/c1ccccc1C(F)(F)F | 39.8 µM (active)
78 | CCN(C(=O)Cc1c(C(=O)O)n(CC)c2ccccc12)c1ccccc1C | inactive

Row | SMILES | Potency
79 | CCCCOc1ccc(C(=O)C(CN2CCOCC2)c2ccccc2)cc1 (stereo not drawn) | 39.8 µM (active)
80 | COc1cccc(C(c2nnnn2C2CCCC2)N2CCN(C/C=C/c3ccccc3)CC2)c1OC (stereo not drawn) | 17.8 µM (active)
81 | N#Cc1cccc(NC(=O)CN2C(=O)NC(Cc3ccccc3)C2=O)c1 (stereo not drawn) | inactive
82 | Cc1[nH]c2ccccc2c1C(O)CN1CCC2(CC1)OCCO2 (stereo not drawn) | inactive
83 | COC(=O)c1cc(-c2ccc(Br)cc2)c2c(=O)n(C)c(=O)n(C)c2n1 | inactive
84 | Cc1ccc(SCc2c(C(=O)N/N=C/c3ccoc3)nnn2-c2nonc2N)cc1 | inactive
85 | CCCCCn1c(N2CCC(Cc3ccccc3)CC2)nc2c1c(=O)[nH]c(=O)n2C | 28.2 µM (active)
86 | O=[N+]([O-])c1cccc(C2CC(c3ccccc3)=NN2c2ccccc2)c1 (stereo not drawn) | inactive
87 | CCOC(=O)c1c(SCC(=O)Nc2nccs2)nc(C)c(C)c1C | inactive
88 | COc1ccc(-c2nc(CCl)cs2)cc1OC | inactive
89 | Cc1cccc2c(=O)n(C(=O)c3ccccc3)c(N)nc12 | inactive
90 | COc1ccc(C[C@H]2CN3C(=NC[C@@H]3Cc3ccccc3)N2CCNC(=O)c2ccc(C)c(Br)c2)cc1 | 22.4 µM (active)
91 | O=S(=O)(O)c1cc(O)c(N=Nc2ccc(O)cc2O)c2ccccc12 | 22.4 µM (active)
92 | CC(C)n1c(=N)c(C(=O)NCCc2ccccc2)cc2c(=O)n3ccccc3nc21 | inactive
93 | Cc1ccc(NC(=O)CSc2c3c(nc4ccccc24)CCCC3)cc1F | 35.5 µM (active)
94 | O=C(CCN1C(=O)/C(=C\c2ccc(F)cc2)SC1=S)Nc1ccccc1 | inactive
95 | Clc1cccc2sc(N3CCN(c4ccccc4)CC3)nc12 | inactive
96 | O=C(O)c1ccccc1-c1ccccc1C(=O)Nc1ccc2c(c1)nc(O)c1ccccc12 | inactive
97 | COc1ccc(C2CC(c3cccc(C(F)(F)F)c3)=NN2c2ccc(S(N)(=O)=O)cc2)cc1 (stereo not drawn) | inactive
98 | Cc1cc(C)c(C#N)c(SCc2ccc(F)cc2)n1 | inactive
99 | CN1CCN(/N=C/c2ccc(-c3ccc([N+](=O)[O-])cc3Cl)o2)CC1 | inactive
100 | CS(=O)(=O)c1ccc(C(=O)OCc2nnc(-c3ccc(Cl)cc3)o2)cc1[N+](=O)[O-] | 28.2 µM (active)
101 | OC(CNc1ccnc2cc(Cl)ccc12)CNC1CCCCC1 (stereo not drawn) | 39.8 µM (active)
102 | COc1ccc(-n2c(=O)/c(=C\c3cccs3)s/c2=C(/C#N)C(=O)N2CCN(C)CC2)cc1 | inactive
103 | Cc1c(C)c2cc3c(c(C)c2oc1=O)OCN(CCc1ccccc1)C3 | inactive
